# Reference: the supplement of paper PMC10849652
# Of roughly 8,800 targets only a part is listed; those with a hit were picked by preference. About 0.5% of all pairs of compound and target were hits. A number with no mark means an inactive call.
# Compound: CN1CCC(CNc2ccc3ncc(-c4cccc(OC(F)(F)F)c4)n3n2)CC1
# Test: log2 fold change, soluble protein after heating vs DMSO (PISA); higher = thermal stabilisation; K562 lysate, 10 uM; active = over 0.2 and 3.5 SD of the protein, either way, in both replicates (recomputed)
# Method in brief: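 To prepare the extract, K562 pellets were dounce-homogenised in PBS pH 7.4 with 1 mM MgCl2, giving crude material at 1 mg/mL protein. This was treated with 10 μM compound for 30 min, then heated in aliquots for 3 min over 48°C-58°C before pooling and addition of NP-40 to 0.5% at 4°C. Centrifugation at 21,000xg for 90 min left soluble protein in the supernatant, which TMTpro 16plex LC-MS/MS quantified with equalised channel sums. Results are log-two fold changes in thermal stability compared with solvent controls, from duplicates.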
# Chain of UniProt P04150 (P04150 whole entry, looked up): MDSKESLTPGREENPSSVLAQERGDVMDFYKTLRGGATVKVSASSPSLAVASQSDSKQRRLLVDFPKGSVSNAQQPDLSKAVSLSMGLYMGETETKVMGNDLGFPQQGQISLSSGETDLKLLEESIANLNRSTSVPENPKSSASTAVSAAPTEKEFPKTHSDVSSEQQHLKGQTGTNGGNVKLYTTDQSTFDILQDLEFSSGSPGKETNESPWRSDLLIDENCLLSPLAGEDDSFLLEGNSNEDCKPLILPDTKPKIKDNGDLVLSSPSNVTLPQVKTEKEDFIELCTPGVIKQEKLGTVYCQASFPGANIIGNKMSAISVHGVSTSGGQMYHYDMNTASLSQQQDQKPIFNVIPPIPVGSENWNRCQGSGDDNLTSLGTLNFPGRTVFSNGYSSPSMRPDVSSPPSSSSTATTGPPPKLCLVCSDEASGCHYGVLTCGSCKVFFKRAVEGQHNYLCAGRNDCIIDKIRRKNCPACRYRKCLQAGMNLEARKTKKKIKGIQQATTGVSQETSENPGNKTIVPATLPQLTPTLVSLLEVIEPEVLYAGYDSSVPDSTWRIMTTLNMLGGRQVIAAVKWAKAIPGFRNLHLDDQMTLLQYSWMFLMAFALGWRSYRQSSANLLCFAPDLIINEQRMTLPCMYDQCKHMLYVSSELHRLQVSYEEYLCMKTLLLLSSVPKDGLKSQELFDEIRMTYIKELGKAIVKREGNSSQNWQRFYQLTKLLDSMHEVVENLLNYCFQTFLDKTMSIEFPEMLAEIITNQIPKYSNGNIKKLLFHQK
# Chain of UniProt O60313 (O60313 whole entry, looked up): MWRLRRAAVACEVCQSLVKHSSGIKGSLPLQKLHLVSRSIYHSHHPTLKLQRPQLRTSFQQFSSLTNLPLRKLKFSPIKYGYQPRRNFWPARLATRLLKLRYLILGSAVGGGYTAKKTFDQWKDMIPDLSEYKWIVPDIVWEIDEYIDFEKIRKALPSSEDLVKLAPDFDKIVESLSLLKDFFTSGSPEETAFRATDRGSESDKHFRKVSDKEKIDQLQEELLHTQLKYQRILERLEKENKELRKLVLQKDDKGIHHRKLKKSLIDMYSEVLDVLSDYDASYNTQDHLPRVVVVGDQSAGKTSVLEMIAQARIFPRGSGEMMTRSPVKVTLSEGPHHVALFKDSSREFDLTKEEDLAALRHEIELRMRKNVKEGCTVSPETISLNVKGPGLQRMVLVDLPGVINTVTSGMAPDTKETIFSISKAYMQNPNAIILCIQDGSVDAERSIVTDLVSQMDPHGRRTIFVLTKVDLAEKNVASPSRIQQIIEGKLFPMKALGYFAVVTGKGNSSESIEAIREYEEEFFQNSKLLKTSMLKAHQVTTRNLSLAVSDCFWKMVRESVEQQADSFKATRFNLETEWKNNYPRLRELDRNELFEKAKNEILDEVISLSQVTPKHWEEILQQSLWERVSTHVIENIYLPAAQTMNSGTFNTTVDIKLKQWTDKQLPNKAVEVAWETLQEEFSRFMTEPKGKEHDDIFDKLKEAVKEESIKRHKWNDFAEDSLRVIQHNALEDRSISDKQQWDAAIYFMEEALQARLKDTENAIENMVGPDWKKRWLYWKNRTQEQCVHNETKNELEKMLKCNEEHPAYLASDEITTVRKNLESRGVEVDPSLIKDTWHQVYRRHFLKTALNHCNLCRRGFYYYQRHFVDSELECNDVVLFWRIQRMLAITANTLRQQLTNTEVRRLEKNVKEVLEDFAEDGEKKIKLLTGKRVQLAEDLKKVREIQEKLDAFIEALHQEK
# Chain of UniProt Q15843 (Q15843 whole entry, looked up): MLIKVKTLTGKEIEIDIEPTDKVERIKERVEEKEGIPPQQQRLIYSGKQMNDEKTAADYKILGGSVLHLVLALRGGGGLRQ
# Chain of UniProt P00480 (P00480 whole entry, looked up): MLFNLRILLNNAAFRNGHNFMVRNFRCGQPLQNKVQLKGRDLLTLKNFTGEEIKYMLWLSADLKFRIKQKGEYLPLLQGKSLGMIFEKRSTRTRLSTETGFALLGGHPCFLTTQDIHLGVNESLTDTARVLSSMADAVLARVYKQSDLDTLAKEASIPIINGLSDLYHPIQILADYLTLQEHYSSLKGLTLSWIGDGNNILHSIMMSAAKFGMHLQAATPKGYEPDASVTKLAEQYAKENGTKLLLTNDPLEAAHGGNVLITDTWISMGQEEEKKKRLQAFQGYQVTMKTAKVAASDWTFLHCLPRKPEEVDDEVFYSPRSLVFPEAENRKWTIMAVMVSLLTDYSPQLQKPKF
# Chain of UniProt Q15021 (Q15021 whole entry, looked up): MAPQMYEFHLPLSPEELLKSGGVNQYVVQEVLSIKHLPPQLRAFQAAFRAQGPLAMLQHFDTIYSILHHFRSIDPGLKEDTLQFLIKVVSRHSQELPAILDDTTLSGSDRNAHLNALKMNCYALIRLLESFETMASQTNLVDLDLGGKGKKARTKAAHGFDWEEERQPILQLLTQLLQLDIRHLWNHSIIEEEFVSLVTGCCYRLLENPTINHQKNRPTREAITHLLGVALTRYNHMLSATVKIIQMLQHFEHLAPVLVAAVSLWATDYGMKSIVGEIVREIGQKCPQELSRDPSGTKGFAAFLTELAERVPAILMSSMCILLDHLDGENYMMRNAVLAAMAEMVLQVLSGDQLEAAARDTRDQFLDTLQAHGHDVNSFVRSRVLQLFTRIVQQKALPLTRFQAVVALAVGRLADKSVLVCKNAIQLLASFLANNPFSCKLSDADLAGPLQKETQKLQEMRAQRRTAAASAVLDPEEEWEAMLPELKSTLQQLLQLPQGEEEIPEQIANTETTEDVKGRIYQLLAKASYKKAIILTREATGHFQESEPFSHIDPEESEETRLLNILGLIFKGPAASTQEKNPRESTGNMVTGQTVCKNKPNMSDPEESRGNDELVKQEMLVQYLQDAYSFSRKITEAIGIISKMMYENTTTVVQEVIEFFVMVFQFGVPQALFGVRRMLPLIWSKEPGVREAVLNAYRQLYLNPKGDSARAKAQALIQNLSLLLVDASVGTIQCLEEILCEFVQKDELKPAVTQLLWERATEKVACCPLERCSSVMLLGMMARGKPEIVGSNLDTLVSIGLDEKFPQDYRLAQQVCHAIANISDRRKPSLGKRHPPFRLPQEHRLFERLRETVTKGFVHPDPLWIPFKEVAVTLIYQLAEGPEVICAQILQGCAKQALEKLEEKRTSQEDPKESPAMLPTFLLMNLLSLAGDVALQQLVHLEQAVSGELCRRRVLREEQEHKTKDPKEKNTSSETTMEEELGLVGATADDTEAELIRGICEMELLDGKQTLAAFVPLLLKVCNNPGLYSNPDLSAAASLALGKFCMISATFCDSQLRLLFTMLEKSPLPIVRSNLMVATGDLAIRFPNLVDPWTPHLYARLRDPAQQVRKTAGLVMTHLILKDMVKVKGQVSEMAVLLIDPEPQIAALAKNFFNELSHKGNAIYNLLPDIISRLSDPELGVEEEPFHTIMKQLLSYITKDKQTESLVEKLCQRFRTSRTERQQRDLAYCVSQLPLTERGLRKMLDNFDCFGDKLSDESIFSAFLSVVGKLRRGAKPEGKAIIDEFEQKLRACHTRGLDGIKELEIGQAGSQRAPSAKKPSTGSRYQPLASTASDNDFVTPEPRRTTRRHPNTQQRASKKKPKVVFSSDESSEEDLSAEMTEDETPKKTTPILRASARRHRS
# Chain of UniProt Q9BPX3 (Q9BPX3 whole entry, looked up): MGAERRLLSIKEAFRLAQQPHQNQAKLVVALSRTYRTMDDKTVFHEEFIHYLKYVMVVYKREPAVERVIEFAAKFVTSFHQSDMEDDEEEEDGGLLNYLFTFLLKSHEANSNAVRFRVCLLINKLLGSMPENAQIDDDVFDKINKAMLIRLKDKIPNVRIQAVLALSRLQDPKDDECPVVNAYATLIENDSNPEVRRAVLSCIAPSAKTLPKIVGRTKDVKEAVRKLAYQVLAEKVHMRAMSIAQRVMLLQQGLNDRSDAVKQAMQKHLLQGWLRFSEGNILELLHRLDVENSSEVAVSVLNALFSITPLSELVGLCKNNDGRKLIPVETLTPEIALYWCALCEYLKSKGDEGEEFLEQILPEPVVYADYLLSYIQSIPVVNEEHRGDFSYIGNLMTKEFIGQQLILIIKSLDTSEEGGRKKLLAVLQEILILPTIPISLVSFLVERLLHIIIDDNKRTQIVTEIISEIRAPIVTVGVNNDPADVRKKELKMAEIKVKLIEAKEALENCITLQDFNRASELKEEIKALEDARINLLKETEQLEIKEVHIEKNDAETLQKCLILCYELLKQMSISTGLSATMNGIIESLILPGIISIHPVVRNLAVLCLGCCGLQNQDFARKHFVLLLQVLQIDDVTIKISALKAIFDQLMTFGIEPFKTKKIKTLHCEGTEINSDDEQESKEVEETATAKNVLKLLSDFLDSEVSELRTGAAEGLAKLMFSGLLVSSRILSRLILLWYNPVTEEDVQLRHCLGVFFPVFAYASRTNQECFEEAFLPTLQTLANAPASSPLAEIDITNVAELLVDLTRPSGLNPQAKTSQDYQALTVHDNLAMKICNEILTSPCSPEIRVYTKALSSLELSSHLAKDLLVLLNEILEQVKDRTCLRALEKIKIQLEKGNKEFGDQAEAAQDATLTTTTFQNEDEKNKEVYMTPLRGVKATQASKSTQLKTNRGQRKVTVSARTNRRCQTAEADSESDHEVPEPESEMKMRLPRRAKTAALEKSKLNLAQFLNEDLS
# Chain of UniProt Q9NZJ9 (Q9NZJ9 whole entry, looked up): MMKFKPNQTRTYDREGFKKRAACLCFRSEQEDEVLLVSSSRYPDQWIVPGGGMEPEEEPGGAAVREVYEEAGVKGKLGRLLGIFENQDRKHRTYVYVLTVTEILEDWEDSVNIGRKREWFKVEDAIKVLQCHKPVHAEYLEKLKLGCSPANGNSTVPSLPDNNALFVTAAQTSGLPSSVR
row,Target,log2 fold change
1,NUMBL (UniProt Q9Y6R0),-0.011
2,OPA1 isoform 2 (UniProt O60313),-0.192
3,MTHFD1L (UniProt B7ZM99),-0.056
4,PARD3 (UniProt Q8TEW0),-0.08
5,NACC1 (UniProt Q96RE7),-0.003
6,NEDD8 (UniProt Q15843),-0.107
7,PANK4 (UniProt Q9NVE7),0.077
8,NAA35 (UniProt Q5VZE5),-0.035
9,OGFR (UniProt Q9NZT2),-0.039
10,MTMR6 (UniProt Q9Y217),-0.08
11,OTC (UniProt P00480),0.371
12,NELFCD (UniProt Q8IXH7),-0.049
13,NFATC2IP (UniProt Q8NCF5),-0.031
14,NUDT4 isoform 2 (UniProt Q9NZJ9),0.058
15,NADK2 (UniProt Q4G0N4),0.02
16,NUP98 (UniProt P52948),0.019
17,NR3C1 isoform 3 (UniProt P04150),-0.081
18,PAXBP1 (UniProt Q9Y5B6),0.004
19,NCAPD3 (UniProt P42695),-0.015
20,NPLOC4 isoform 2 (UniProt Q8TAT6),0.007
21,N4BP2 (UniProt Q86UW6),0.029
22,NCAPD2 (UniProt Q15021),-0.055
23,NCAPG (UniProt Q9BPX3),-0.024
